From PubChem BioAssay AID504329 (Southern Research Specialized Biocontainment Screening …, 2011)
Hit rate of the full screen: of about 340,000 compounds, about 1,000 (0.29%) were called active. Rule as the data show it: inconclusive = inhibition above about 27% without an active follow-up result; inactive = below that. A selection follows. Results with a measured potency or affinity are listed apart.

Assay: H1N1 influenza NS1A inhibitors, functional cell based assay (AID 504329)
Details: percent inhibition, at 12.5 µM, hits give high values
With CCCCCC(=O)Nc1ccc(S(=O)(=O)Nc2nccc(C)n2)cc1 the inhibition was -0.66% (inactive).
With Cc1ccc2nc(C)cc(N3CCOCC3)c2c1 the inhibition was -16.8% (inactive).
In the case of Cc1csc(NC(=O)CSc2nnc(NC(=O)C3CC(=O)N(c4ccccc4)C3)s2)n1 (configuration not stated), the inhibition is reported as -4.67% (inactive).
With Cc1ccccc1NC(=O)CSc1ccc(-c2ccccn2)nn1 the inhibition was 12.1% (inactive).
In the case of Cc1nnc(NC(=O)CSc2ccc3nnc(-c4ccccn4)n3n2)s1, the inhibition is reported as 15.4% (inactive).
For O=C(CSc1ccc(-c2ccccn2)nn1)Nc1nccs1, the inhibition was 4.83% (inactive).
With O=C(CSc1ccc2nnc(-c3ccncc3)n2n1)Nc1nccs1 the inhibition was -1.97% (inactive).
With COc1ccc(NC(=O)CSc2ccc(-c3ccccn3)nn2)cc1OC the inhibition was 1.4% (inactive).
In the case of COc1ccc(C)cc1NC(=O)CSc1ccc(-c2cccnc2)nn1, the inhibition is reported as -8.69% (inactive).
For Cc1csc(NC(=O)CSc2ccc(-c3ccccc3)nn2)n1, the inhibition was -3.27% (inactive).
In the case of Cc1ccc(NC(=O)CSc2ccc(-c3ccccn3)nn2)c(C)c1, the inhibition is reported as 3.42% (inactive).
In the case of COc1cccc(N2CCN(C(=S)Nc3ccccc3)CC2)c1, the inhibition is reported as 4.19% (inactive).
With COc1ccc(CCNC(=O)COC(=O)c2ccc(C)s2)cc1 the inhibition was -10% (inactive).
With COc1ccc(C(CNC(=O)C2CC(=O)N(Cc3ccc(C)cc3)C2)N(C)C)cc1 (configuration not stated) the inhibition was -3.01% (inactive).
With O=C(NCCc1ccc(F)cc1)C1CCCCC1 the inhibition was 2.71% (inactive).
With CCOC(=O)C1CCCN(C(=O)COc2ccc(N(C)S(=O)(=O)c3ccc(F)cc3)cc2)C1 (configuration not stated) the inhibition was -23.6% (inactive).
With Cc1nnc(SCC(=O)Nc2ccc(Cl)cn2)n1Cc1ccccc1 the inhibition was 1.7% (inactive).
In the case of CCOC(=O)Nc1n[nH]c(NC(=O)OCC)c1[N+](=O)[O-], the inhibition is reported as 8.99% (inactive).
For CN1/C(=C\C=Nc2ccc3ccccc3c2)C(C)(C)c2ccccc21, the inhibition was 2.41% (inactive).
In the case of CO/N=C/C=C1/N(C)c2ccccc2C1(C)C, the inhibition is reported as 11.6% (inactive).
For CN1/C(=C\C=N\O)C(C)(C)c2ccccc21, the inhibition was -7.5% (inactive).
In the case of CN1/C(=C\C=Nc2ccccc2)C(C)(C)c2ccccc21, the inhibition is reported as -3.07% (inactive).
In the case of Cc1ccc(-c2nc(CNC(=O)c3cc(C)on3)cs2)cc1, the inhibition is reported as -7.61% (inactive).
In the case of O=C(N/N=C/c1ccccc1)C1CCCN1C(=O)c1cc([N+](=O)[O-])cc([N+](=O)[O-])c1 (configuration not stated), the inhibition is reported as -6.49% (inactive).
For CNS(=O)(=O)c1cccc(C(=O)OCc2cc(=O)n3cc(Br)ccc3n2)c1, the inhibition was 1.47% (inactive).
For CCCCCSc1cc(OC)c(CCN(C)C)cc1OC, the inhibition was 10.3% (inactive).
In the case of CCCCCSc1cc(OC)c(CCN)cc1OC, the inhibition is reported as 15.3% (inactive).
With NC(=O)NCc1cccs1 the inhibition was -4.81% (inactive).
In the case of CC(C)N(Cc1nc2ccccc2[nH]1)C(C)C, the inhibition is reported as -21.7% (inactive).
With O=C(O)COCc1nc2ccccc2[nH]1 the inhibition was -15.3% (inactive).
In the case of CCn1c(SCC(=O)Nc2nccs2)nnc1-c1cccnc1, the inhibition is reported as -5.86% (inactive).
With O=C(CNC1CCCCC1)Nc1ccc([N+](=O)[O-])cc1C(=O)Nc1ccccc1F the inhibition was -6.89% (inactive).
With O=C(CN1CCN(c2ccccn2)CC1)Nc1ccc([N+](=O)[O-])cc1C(=O)Nc1ccccc1F the inhibition was 12% (inactive).
In the case of COc1cc(NC(=O)c2cc([N+](=O)[O-])ccc2NC(=O)CNCc2ccccn2)cc(OC)c1, the inhibition is reported as -1.96% (inactive).
In the case of COc1ccc(NC(=O)c2cc([N+](=O)[O-])ccc2NC(=O)CNC2CCCCC2C)c(OC)c1 (configuration not stated), the inhibition is reported as -6.01% (inactive).
In the case of CCn1c(=O)c([N+](=O)[O-])c(NC2CCS(=O)(=O)C2)c2ccccc21 (configuration not stated), the inhibition is reported as -2.22% (inactive).
For CC(C)C(c1nnnn1C(C)(C)C)N1CCC(Cc2ccccc2)CC1 (configuration not stated), the inhibition was -3.35% (inactive).
For CCCN(CCC)Cc1c(C(=O)N/N=C/C(C)=C\c2ccccc2)nnn1-c1nonc1N, the inhibition was 6.9% (inactive).
In the case of COc1cc(/C=C(\NC(=O)c2ccccc2)C(=O)NC(C(=O)O)c2ccccc2)cc(OC)c1OC (configuration not stated), the inhibition is reported as 2.4% (inactive).
In the case of Cc1ccc([N+](=O)[O-])c2cccnc12, the inhibition is reported as -5.17% (inactive).
For Cc1ccc(NCc2ccc(O)c3ncccc23)cc1, the inhibition was -2.47% (inactive).
With c1ccc2c(-c3nn[nH]n3)cccc2c1 the inhibition was -2.59% (inactive).
In the case of Cc1ccccc1NCc1ccc(O)c2ncccc12, the inhibition is reported as 11.8% (inactive).
In the case of Cc1ccccc1-c1nn[nH]n1, the inhibition is reported as -2.96% (inactive).
With O=[N+]([O-])c1ccc(O)c2cccnc12 the inhibition was -3.9% (inactive).
With CC(C)COCc1ccc(O)c2ncccc12 the inhibition was 1.04% (inactive).
For Cc1cccc(NCc2ccc(O)c3ncccc23)c1, the inhibition was -1.23% (inactive).
In the case of Cc1ccccc1Nc1nc(-c2cccnc2)nc2ccccc12, the inhibition is reported as -4.04% (inactive).
In the case of CCOc1ccccc1-n1c(O)c(C=NCCCn2ccnc2)c(=O)[nH]c1=O, the inhibition is reported as 3.36% (inactive).
In the case of CN1CCC(N(C)C(=O)c2ccccc2F)CC1, the inhibition is reported as 17.7% (inactive).
For CN1CC2=Cc3ccccc3OC23Oc2ccccc2C=C3C1, the inhibition was 3.84% (inactive).
With O=C(CCCOc1ccccc1)Nc1cccc(S(=O)(=O)N2CCCCC2)c1 the inhibition was -17.5% (inactive).
For CCN1CCN(C(=O)CS(=O)(=O)Cc2nc(-c3cccc(OC)c3)oc2C)CC1, the inhibition was -5.29% (inactive).
For NC(=O)C1CCN(S(=O)(=O)Cc2ccccc2Cl)CC1, the inhibition was 4.51% (inactive).
In the case of COc1ccc(CNC(=O)c2cc(C)nn2-c2ccccc2)cc1, the inhibition is reported as 0.54% (inactive).
With COC(=O)c1ccc(Cn2nc(-c3ccccc3)ccc2=O)cc1 the inhibition was -6.12% (inactive).
With O=C1OCC(c2ccccc2)=C1c1ccccc1[N+](=O)[O-] the inhibition was -4.03% (inactive).
For COCCn1ccc2c(OCC(=O)NCCc3ccccc3)cccc2c1=O, the inhibition was -4.46% (inactive).
With Oc1ccc(F)c2cccnc12 the inhibition was 3.59% (inactive).
In the case of COCc1ccc(O)c2ncccc12, the inhibition is reported as 2.78% (inactive).
For Oc1ccc(Cl)c2cccnc12, the inhibition was -4.63% (inactive).
In the case of CCCOCc1ccc(O)c2ncccc12, the inhibition is reported as -7.06% (inactive).
In the case of Cc1ccsc1C1CC(=O)NC2=C1C(=O)CC(C)(C)C2 (configuration not stated), the inhibition is reported as -0.46% (inactive).
With Cc1ccc(CNC(=O)C2CCC(=O)N(CCc3cccc(F)c3)C2)s1 (configuration not stated) the inhibition was 11.3% (inactive).
In the case of O=C(Nc1c2c(nn1-c1cccc(Cl)c1)CS(=O)(=O)C2)c1ccc2c(c1)OCO2, the inhibition is reported as 0.57% (inactive).
In the case of Cc1nn(-c2ccccc2)c(C)c1/C=N/NC(=O)c1ccccc1O, the inhibition is reported as 6.87% (inactive).
For Cc1nn(-c2ccccc2)c(C)c1/C=N/NC(=O)c1cc(O)cc(O)c1, the inhibition was -10.7% (inactive).
With Cc1ccc(-c2cc(C(=O)N/N=C/c3c(C)nn(-c4ccccc4)c3C)[nH]n2)cc1 the inhibition was 11.2% (inactive).
In the case of Cc1nn(-c2ccccc2)c(N2CCCC2)c1/C=N/NC(=O)c1cc2ccccc2cc1O, the inhibition is reported as 2.95% (inactive).
In the case of Cc1nn(-c2ccc(F)cc2)c(Cl)c1/C=N/NC(=O)c1ccc(O)cc1, the inhibition is reported as 9.96% (inactive).
With Cc1nn(-c2ccccc2)c(C)c1/C=N/NC(=O)c1cc(-c2ccccc2)n[nH]1 the inhibition was -0.6% (inactive).
In the case of COc1ccc(-c2nc(CS(=O)CC(=O)N3CCN(C)CC3)c(C)o2)cc1OC (configuration not stated), the inhibition is reported as -3.22% (inactive).
With COc1ccc(CCCc2nnc(SCC(=O)Nc3cc(C)c(C)cc3Br)o2)cc1 the inhibition was -5.67% (inactive).
With O=C(CS(=O)(=O)Cc1ccccc1)N1CCN(C(=O)c2ccco2)CC1 the inhibition was -6.89% (inactive).
In the case of Cc1ccc(S(=O)(=O)N/N=C(\c2ccccc2)c2cccnc2)cc1, the inhibition is reported as -2.16% (inactive).
With COc1ccccc1-n1cc2c([N+](=O)[O-])cc([N+](=O)[O-])cc2n1 the inhibition was 41.1% (inactive).
With CNc1c([N+](=O)[O-])cnn1-c1ccccc1Cl the inhibition was -8.09% (inactive).
In the case of COc1ccc(C(=O)Nc2nc(-c3ccc([N+](=O)[O-])cc3)c(-c3ccc(OC)cc3)s2)cc1, the inhibition is reported as -6.06% (inactive).
With Nc1nn(-c2ccccc2)nc1C(=O)OCc1ccccc1F the inhibition was 1.7% (inactive).
For CC(=O)c1sc(NC(=O)c2ccc(Cl)cc2)nc1C, the inhibition was 0.95% (inactive).
With CC1CN(c2ccc([N+](=O)[O-])cc2C(=O)N2CCOCC2)CC(C)N1 (configuration not stated) the inhibition was -4.9% (inactive).
With CC(=O)Nc1cccc(NC(=O)CSc2nnc3ccc(-c4cccnc4)nn23)c1 the inhibition was 2.74% (inactive).
In the case of CC1(C)Nc2ccc(O)cc2-c2c1ssc2=S, the inhibition is reported as 19% (inactive).
In the case of CCOc1ccc2c(c1)-c1c(ssc1=S)C(C)(C)N2, the inhibition is reported as 21.5% (inactive).
In the case of CC1CCCN(C(=O)CNC(=O)c2cccs2)C1 (configuration not stated), the inhibition is reported as -11.6% (inactive).
For O=Cc1ccc(Cl)c(Cl)c1, the inhibition was -13.3% (inactive).
With COc1ccc(C)cc1NCC(=O)Nc1ccc(C(C)(C)C)cc1 the inhibition was -0.26% (inactive).
In the case of O=C(COc1cccc2ccccc12)N1CCN(c2ccccn2)CC1, the inhibition is reported as 0.39% (inactive).
With O=C(CSc1nccc2ccccc12)N1CCN(c2ccccn2)CC1 the inhibition was 9.51% (inactive).
In the case of Cc1cccc(OCC(=O)NCC(=O)N/N=C/c2cc(Br)ccc2OCc2ccccc2)c1, the inhibition is reported as 9.61% (inactive).
For COc1cc(O)c(C(CCN2CCCC2)c2ccc(N(C)C)cc2)c(OC)c1 (configuration not stated), the inhibition was 26.1% (inactive).
For COc1ccc(C(CCN2CCN(c3ccccc3)CC2)c2c(O)cc(OC)cc2OC)cc1 (configuration not stated), the inhibition was 15.3% (inactive).
With COc1cc(OC)c2ccc(=O)oc2c1C(CCN1CCCCC1)c1ccc(N(C)C)cc1 (configuration not stated) the inhibition was 9.04% (inactive).
In the case of COc1cc(OC)c2ccc(=O)oc2c1C(CCN1CCCC1)c1ccc(N(C)C)cc1 (configuration not stated), the inhibition is reported as 21.8% (inactive).
In the case of NC(=O)CCN1CCN(C(=O)c2ccc3nc(Cc4cccc(Cl)c4)oc3c2)CC1, the inhibition is reported as -5.64% (inactive).
With CCOC(=O)c1c(NC(=O)COC(=O)Cc2n[nH]c(=O)c3ccccc23)sc(C(=O)N(C)C)c1C the inhibition was -4.28% (inactive).
For CCCOc1ccc(/C=N/Nc2ccccc2[N+](=O)[O-])c(O)c1, the inhibition was 3.15% (inactive).
In the case of COc1ccccc1/C=N\Nc1ccccc1[N+](=O)[O-], the inhibition is reported as 9.18% (inactive).
With CCCOc1ccc(/C=N/Nc2ccc(C(=O)O)cc2)c(OCCC)c1 the inhibition was 10.8% (inactive).
For O=[N+]([O-])c1ccc(N/N=C/c2c[nH]c3ccccc23)cc1, the inhibition was 7.03% (inactive).
For O=[N+]([O-])c1ccccc1N/N=C\c1ccccc1Cl, the inhibition was 1.01% (inactive).
In the case of CCOc1ccccc1/C=N/Nc1ccccc1[N+](=O)[O-], the inhibition is reported as 28.9% (inactive).
